From PubChem BioAssay (EPA / NIEHS)
Active and inactive are the calls of the source. How the source made its calls: active means hit-call score of the fitted dose curve at least 0.9, where 1 is the maximum; inactive means score below 0.9.

Experiment: ATG_SREBP_CIS: Attagene CIS-FACTORIAL HepG2 Assay for human Sterol Regulatory Element Binding (SREBP) (AID 2282962)
Settings: HepG2 Attagene cis-factorial SREBP reporter, mRNA; actives raise or lower the signal
Protocol: ATG_CIS is a cell-based, multiplexed-readout assay that uses HepG2, a human liver cell line, with measurements taken at 24 hours after chemical dosing in a 24-well plate.ATG_SREBP_CIS is one of 52 assay component(s) measured or calculated from the ATG_CIS assay. It is designed to make measurements of mRNA induction, a form of inducible reporter, as detected with fluorescence intensity signals by Reverse transcription polymerase chain reaction (RT-PCR) and Capillary electrophoresis technology.Data from the assay component ATG_SREBP_CIS was analyzed into 1 assay endpoint. This assay endpoint, ATG_SREBP_CIS, was analyzed with bidirectional fitting relative to DMSO as the negative control and baseline of activity. Using a type of inducible reporter, measures of mRNA for gain or loss-of-signal activity can be used to understand the reporter gene at the transcription factor-level as they relate to the gene SREBF1. Furthermore, this assay endpoint can be referred to as a primary readout, because this assay has produced multiple assay endpoints where this one serves a reporter gene function. To generalize the intended target to other relatable targets, this assay endpoint is annotated to the dna binding intended target family, where the subfamily is basic helix-loop-helix leucine zipper.
Human liver HepG2 cells are transiently transfected with multiple reporter transcription units (MRTUs) in 6-well plates using FuGene 6 reagent (Roche; 3 ml FuGene/1 mg DNA). The MRTU constructs are regulated by a cis-regulating element (promoter). […] A major difference between the CIS and TRANS system is that in CIS activities of endogenous TFs are measured, whereas the TRANS assay evaluates changes in activities of exogenous, chimeric NR-Gal4 proteins. […] At the end of 24 hour incubation, total RNA was isolated using TriZol reagent (Invitrogen). The isolated RNA is then reverse-transcribed using oligo(dT) primer and Mo-MLV reverse transcriptase (Invitrogen) with DNAse I (Ambion) treatment for 30 min. The one-tenth of the produced cDNA was amplified by PCR using Taq DNA polymerase (Invitrogen) and two reporter sequence-specific primers. The PCR products were fluorescently labeled by primer extension with 6-arboxyfluorescein (6-FAM) 5'-labeled reporter sequence-specific primer (2 min at 95 C, 20 s at 68 C and 10 min at 72 C) and these products were digested with 5U of HpaI (New England Biolabs) for 2h at 37 C. The fragments were purified using Qiaquick PCR columns (Qiagen), analyzed on an ABI 3130xL genetic analyzer (Applied Biosystems) with peak positions identified by using a set of X-rhodamine (ROX)-labeled MapMarker1000 molecular weight standards (BioVentures). The raw capillary electrophoresis data was processed using Attagraph software (Attagene).

| Structure (SMILES) | outcome | AC50 |
| --- | --- | --- |
| O=C1CCc2ccccc2O1 | inactive | – |
| COC(=O)C1=C(C)NC(C)=C(C(=O)OCCN(C)Cc2ccccc2)C1c1cccc([N+](=O)[O-])c1 (stereo not given) | inactive | – |
| C=C(C)C(=O)Nc1ccc(Cl)c(Cl)c1 | inactive | – |
| S=C(S)NCCNC(=S)S | inactive | – |
| CCCCCCCCCCCCN(CCCCCCCCCCCC)CCCCCCCCCCCC | inactive | – |
| O=C[C@H](O)[C@H](O)[C@H](O)CO | inactive | – |
| CCO[Si](CCCS)(OCC)OCC | inactive | – |
| CCCC(=O)OCCC(C)CCC=C(C)C (stereo not given) | inactive | – |
| C=C(C)C(=O)O | inactive | – |
| CC(C)C1CCC(O)CC1 (stereo not given) | inactive | – |
| C=CC(=O)OCC(O)COc1ccccc1 (stereo not given) | inactive | – |
| CC(=O)Nc1ccc(CC(=O)O)cc1 | inactive | – |
| CO[Si](C)(OC)c1ccccc1 | inactive | – |
| CC1CC(OC(=O)c2ccccc2O)CC(C)(C)C1 (stereo not given) | inactive | – |
| CSc1nnc(C(C)(C)C)c(=O)[nH]1 | inactive | – |
| NCCCN1CCOCC1 | inactive | – |
| CCCCCCCCCCCCCCCCCC(=O)OCC(CC)CCCC (stereo not given) | inactive | – |
| N#Cc1nc(Cl)c(Cl)c(Cl)c1Cl | – | 5.74 µM (active) |
| O=C(OCc1ccccc1)C(=O)OCc1ccccc1 | inactive | – |
| OC[C@H]1O[C@H](O[C@]2(CCl)O[C@H](CCl)[C@@H](O)[C@@H]2O)[C@H](O)[C@@H](O)[C@H]1Cl | inactive | – |

| Structure (SMILES) | outcome | AC50 |
| --- | --- | --- |
| CCCCCCCCCC=O | inactive | – |
| O=C=NC1CCC(CC2CCC(N=C=O)CC2)CC1 (stereo not given) | inactive | – |
| CC(C)(N)CO | inactive | – |
| O=c1cc(-c2ccccc2)oc2cc(O)cc(O)c12 | inactive | – |
| CCn1c2ccccc2c2cc(N)ccc21 | – | 27.3 µM (active) |
| CCCCCC(CO)CCC (stereo not given) | inactive | – |
| CC(=O)c1c(C)cc(C(C)(C)C)cc1C | inactive | – |
| C=CC(C)(C)O | inactive | – |
| Clc1cccc(Cl)n1 | inactive | – |
| O=Cc1ccc(Cl)c([N+](=O)[O-])c1 | – | 137 µM (active) |
| OC1OC[C@@H](O)[C@H](O)[C@H]1O (stereo not given in full) | inactive | – |
| C=CCOc1nc(OCC=C)nc(OCC=C)n1 | inactive | – |
| ClCCCl | inactive | – |
| O=C(Nc1ccccc1)c1cc([N+](=O)[O-])ccc1Cl | inactive | – |
| CNC(=O)Oc1ccc2c(c1)[C@]1(C)CCN(C)[C@@H]1N2C | inactive | – |
| CN(CCOc1ccc(CC2SC(=O)NC2=O)cc1)c1ccccn1 (stereo not given) | – | 5.58 µM (active) |
| Cc1ccc(C(=O)c2cc(O)c(O)c([N+](=O)[O-])c2)cc1 | inactive | – |
| CCCCCCCCCCCCOCCO | – | 49.1 µM (active) |
| FC1(F)C(F)(F)C(F)(F)C2(F)C(F)(C1(F)F)C(F)(F)C(F)(F)C1(F)C(F)(F)C(F)(F)C(F)(F)C(F)(F)C12F (stereo not given) | inactive | – |
| CC(C)=CCC[C@](C)(O)[C@@H]1CC=C(C)CC1 | inactive | – |
